According to PubChem BioAssay AID1347426 (Functional Genomics Laboratory (NCATS/FGL), 2020):
The whole screen tested about 31,000 sequences, of which about 1,400 (4.5%) were called active. Shown is part of a subset that was picked to be rich in actives. Values without a mark were called inactive.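 The calls were made as follows: active = median seed-adjusted z-score above 1 or below -1; inactive = the rest.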

Test: Novel Modifiers of Survival Motor Neuron (SMN) Protein: Gene Identification via Genome-wide siRNA Screen;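 also: luminescence tracks full-length SMN protein made from the SMN2 reporter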
Conditions: HEK293T SMN2-luciferase reporter, siRNA knockdown, 72 h; actives lie on both sides
Outline: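 Steps: spot 1 pmol siRNA, add Lipofectamine RNAiMax in serum-free DMEM, seed HEK293T SMN2–luciferase reporter cells; incubate 72 h at 37 °C; add ONE-Glo; normalize luminescence to control siRNA, log10, MAD. Candidates: |MAD| > 1.0.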

Sequence	median seed-adjusted z-score
GGGUUGCUAGAAAAUCGUATT against USP37	0.0907
GAAAAACGGUGACCGUCAATT against MYO9B	-0.0287
CAAUGAAGACUGAUGUAUUTT against SLC9A2	-1.02 (active)
ACGGCAAGGUGUUCGAUGUTT against PGRMC1	0.124
GGAGUUACGAUAGCCGGAATT against DIAPH1	0.145
CUACCAGCAUGUGAUGUUUTT against CH25H	-0.264
CAACCUAUCAUAUCUGUUUTT against SLC22A16	0.0878
GAGGCAGUCUUAAAAUGGATT against RAB32	-0.112
CCUCGAUUCCAUUAUCAUUTT against RECQL4	0.475
GGCUUGCUGUAAUUACCCATT against ABCB1	-0.384
CCAUGAUCCUGUGGAUAAATT against HNRNPA2B1	1.33 (active)
GGUUCGUGAAGUUCGUAAATT against UTP3	-1.08 (active)
GAGGCUCGGUAAUCAAUGATT against DERL1	0.22
CAUUAAAGCAGCUACCAAUTT against PSMC3IP	-0.0482
GAAGGAUUAGAAACCGCAATT against RNF144	0.0938
GGAUCACGCAGCUCAAGAUTT against TBX1	-0.744
CCGUCAUUGUCAACCGGAATT against SLC4A5	1.3 (active)
GGACUGCUUCAUAUACUGATT against GLT8D1	1.22 (active)
GGUACGAAUGAAUACCUUUTT against PTPN4	-0.447
GAGAUAGACUUGCUGAGCATT against TRIP6	1.03 (active)
GCACUUAUAUGACAGCGAATT against SIM1	-0.0177
GGACUUUGGUGUGAAUGAATT against ANXA1	-0.114

Sequence	median seed-adjusted z-score
GCAUCUUUUGGAGAUCGAATT against TC2N	0.461
ACAGUUCUCUAUGACCUCATT against PLA2G4E	0.266
CCGUAAACAUAUGACUAAATT against ZBTB11	-0.105
CAUGAGAUACGAUACACUATT against TRMT6	0.069
GCGGAAAAGCUGUAUCUAUTT against POLR3E	-0.55
UCCCGUUCCGUACGACUUATT against DHRS7C	-0.398
CAAAUUGAGUCACUCUUAATT against MGAT2	-0.124
CCACGGUGAUAACAGACAUTT against ALDH8A1	0.0628
GCAGUGUACCCGUCAUUAUTT against SEMA4B	0.185
GGAGUUAUAUUUAGUGAUATT against ABCA10	-0.104
GGACUAAGUGAAGAGCUUATT against NFYB	-0.29
GGGCUGGAUUGGUACAGGATT against HS3ST2	0.133
CCUGGAAACUACAAGCCCATT against SIRT3	-0.341
CCAGCUCUUCCAUACAAUATT against RAB9A	0.247
CCCACUAAAUUUUCGGAAATT against ATAD2	-0.246
GAGGGUCUCUUCUUAAGUATT against CAD	2.37 (active)
CCAUCUCUACCGACGAAGATT against ARHGEF1	-0.0658
CCACCUACAGAGUGUCCUATT against EMID2	0.0465
CAACAUGCCCAUUCGCUUUTT against ADIPOQ	0.557
UGAAAUGGAUGAAAACCUATT against SNAP25	0
CACUCAGCGUGGACCAUUUTT against HCN3	0.301
CAAGAACGUGUACAAGUUUTT against RPN2	-0.217

Sequence	median seed-adjusted z-score
GGCUGUAUGAGCACCGUUATT against TGIF1	0.303
AGAUGUGAAGCUCAAAUUATT against ETV7	-0.00772
GAAUCAUAAUCGCUCCUUUTT against SPRR1A	-0.0536
GAAACUGGACAGUAAGAAATT against HDAC4	-0.0988
GAUGGGUUCUUGAACAUAUTT against EXOG	0.746
CCAAGGAGCUUACUAUGGATT against SETDB2	0.417
UGACCUACGAGGAAAUUCATT against PFKFB4	0.149
GGAUUCCAAUCUUAGCUUUTT against RLN1	0.0637
CAGUCGUUGCUGUCAAAAATT against RGS9	0.0665
GCAAGAGAGUCUCAAAUUUTT against EVX1	1 (active)
CCUUCUCAAUGGAUUCCAATT against VN1R1	0.531
GAGCCUCCUCAAAUCCAAATT against SERPING1	-0.244
GGCCUACAGCUGGAAGGAATT against CHRM1	1.1 (active)
ACAUCGCCCUCAAACGGGATT against ACTL7A	1.1 (active)
CAACCAGACUAUUCGGACATT against PPP1R10	1.41 (active)
GCAUCUACGAGUUCAUCAUTT against FOXG1	0.749
CAUCAGGAAUUACGGGACATT against GPR123	0
AGUCCUCGGUGAUGCGUGATT against LMNB2	-0.15
GGAAAGAGAUCUACCGCAATT against MYST1	0
CACGGUAUCUCAACCGGAATT against HGS	1.16 (active)
GAACUUCACUUAGGACAUUTT against ATP6V1G1	0.311
CCAAGAACCCGGAGAAGUATT against EXOC7	-0.231

Sequence	median seed-adjusted z-score
ACAUGUUUUUAGAAUUGCUTT against TST	0
GGGAAAAGCUUGACGAUUATT against RNF139	0.175
CAGUUUAUCUCAGACAUCUTT against CD9	-1.02 (active)
GCGAGCCGCUUAUGUGGAATT against TCF21	-0.15
CGAGCAUUCUCUCUUGAAATT against MED24	-2.3 (active)
GCCCUCCUGUGCAACCAUATT against SPRR2G	0.358
GGAAAUCCAUCUACCGCUATT against SORL1	0.357
GAUUAUACAUAUUUCGCAATT against BRCA2	0
GCCUCUACAUCUAGUGAUATT against JMJD1C	0.0338
CAUUAUCACUGGUGCACUUTT against CHN1	2.1e-05
GAUACUCGUAUUAAGCCUATT against USP32	0.484
GCGCAGCCUUUAGAGGAUATT against UBE2J1	-1.2 (active)
CGAACAAAACGGGCCUGGATT against FOXA2	0.883
GGAUAGUGAUGAUGUCUAUTT against GPR98	-0.509
CCGCGCAGUUCAUCUCAAATT against SNX15	-0.152
CGGGAACACGUUUCAGGGATT against GPR157	0.152
GGAUGAUAUUCUAUCCUUUTT against IPO13	0.612
GGAUGAUGUACUUCUCUCATT against MLNR	-0.038
CAGUGAGGUGAAACAAAUATT against DNAJC8	-1.62 (active)
ACAGUCUUGUGAUCAGAAATT against UHRF1	0.231
GGAUGCUCCAAGUCUGUCATT against GPR179	-0.513
GCAAUUAACAAUUAUCGAUTT against RNASE3	0.588

Sequence	median seed-adjusted z-score
CAGCUAUACAGGAAUUAUUTT against SLC25A16	0.0479
CGAUCAACUCCUUAAAGGATT against FLRT2	-0.00573
GGGAGGGCAUCAACAAGAATT against RGS19	0.295
CAGGAAGUCUGACCAAUAATT against LPL	0.389
GACCCAAAGCGGCAGCAAATT against KLRC2	-0.472
GGCUGACAGUAGCUAAGCUTT against RAPGEF4	-0.197
GCAUCAGGUGAACAUCAAATT against TRIM16	0.345
CUAUGUGAUUGAUCAAGGATT against PRKAR1A	0.428
GGGAAUGACUGGAAGACGATT against TTF1	1.76 (active)
CAGAGAACCCAUUACAUCATT against HADH	1.11 (active)
CAACAACAGGUAUGAGAUATT against ACCN2	-0.597
GGUUUGGGAUGGGAAUUGATT against SUPT16H	1.2 (active)
GCCUCAGUGUUAUUCGAUATT against MAP1B	0.139
GAGUGCAAUUGGAACCUGATT against ARHGAP30	0.0946
GGACAAACACGGACAGUAUTT against EPHB4	-0.143
GGUUUGUGAAAGCAUAUAATT against FMNL2	0.293
GCAACUUCGUGAGAUUACATT against COLEC12	-1.04 (active)
GAUCAGGAGUCCUUCAAUATT against RAB1A	0.395
GGAACGUGGUACUUAGUUATT against HMGCS1	0.0596
AGAUCAAGGUGUACGAGAUTT against KIF26A	-0.428
